High-throughput results: PubChem BioAssay, National Center for Advancing Translational Sciences (NCATS)
Only some compounds are listed: those with a hit (about 5.4% of all), similar ones and a draw of the others.
Vaccinia mCherry = qHTS for Stage-Specific Inhibitors of Vaccinia Orthopoxvirus: mCherry Reporter Primary qHTS | Potency, µM (highest dose often 36.5 µM), without a hit: top-dose activity change, negative = inhibition, hits mostly inhibitors | Vaccinia virus mCherry reporter infection, fluorescence | 310,000 tested, 0.63% active | AID 720579, 2013; calls by dose curve; tested in A549 cells; further: nearly all actives have a fitted effect of over 35% in size
MARV entry inh = qHTS for inhibitors of binding or entry into cells for Marburg Virus. 300,000 tested, 1.8% active. Marburg virus pseudotyped entry inhibition, cell reporter. Potency, µM (titrated, usually from 37.8 µM), for the others: at the highest dose activity change, negative = inhibition, hits mostly inhibitors; calls by dose curve; tested in HEK293 cells
Sm TGR block = qHTS Assay for the Inhibitors of Schistosoma Mansoni Peroxiredoxins; Schistosoma mansoni thioredoxin glutathione reductase (TGR), Q962Y6; purified TGR, DTNB reduction, TNB absorbance 405 nm; Potency, µM (series often up to 114 µM), inactives show top-dose activity change, negative = inhibition, usual class: inhibitors; 360,000 tested, 3% active; AID 485364, 2010; active means well fitted inhibition curve with a large enough effect; inconclusive means small, poorly fitted or top-dose-only effect; inactive means no such curve, though single readings can be large or run the other way; further: nearly all actives have a fitted effect of over 60% in size
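First, TGR (20 nM dispensed) and NADPH were mixed with compound. Second, a 15 min room-temperature incubation followed. Third, further NADPH and then DTNB were added to start the reaction. Finally, TNB absorbance was monitored kinetically.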
FMDV antiviral = High Throughput Screening for Foot and Mouth Disease Virus Antivirals; Potency, µM (series often up to 57.9 µM), for the others: at the highest dose activity change, negative = inhibition, usual class: inhibitors; FMDV antiviral cell-based qHTS; 410,000 tested, 1.2% active; calls by dose curve; tested in HEK293T cells; further: read-out not given here; nearly all actives have a fitted effect of over 45% in size
Lassa entry inh = qHTS for Inhibitors of binding or entry into cells for Lassa Virus; Lassa virus pseudotype entry inhibition, cell reporter; Potency, µM (highest dose often 37.9 µM), without a hit: at the top dose activity change, negative = inhibition, actives largely listed as inhibitors; 300,000 tested, 1.2% active; AID 540256, 2011; calls by dose curve; tested in HEK293 cells; further: nearly all actives have a fitted effect of over 50% in size
VACV Venus inh = qHTS for Stage-Specific Inhibitors of Vaccinia Orthopoxvirus: Venus Reporter Primary qHTS | Vaccinia virus Venus reporter expression, fluorescence | Potency, µM (series often up to 36.5 µM), for the others: top-dose activity change, negative = inhibition, most hits filed as inhibitors | 330,000 tested, 0.46% active; calls by dose curve; tested in A549 cells; further: nearly all actives have a fitted effect of over 30% in size
An asterisk follows results filed as active; i = inactive; ? = inconclusive; · = not tested or not shown; ! = not confirmed by another sample; [ ] = another dose, or the depositor's remark. On the % scale 0 is the no-effect control and ±100 the full control effect; potency means the concentration at half of the fitted maximal effect.

SMILES	Vaccinia mCherry	MARV entry inh	Sm TGR block	FMDV antiviral	Lassa entry inh	VACV Venus inh
Cc1ccc(/C=C2/C(=O)c3ccc(C(=O)O)cc3C2=O)o1	-4%	?	5µM*	45%	?	9%
CCOC(=O)C1=C(CN2CCN(c3ccc(Cl)cc3)CC2)NC(=O)NC1c1ccc(OC)cc1 (configuration not stated)	-29%	·	-34%	?	-29%[46.1 µM]	?
Cc1ccc(C(CC(=O)Nc2cc(C)cc(C)c2)N2Cc3ccccc3C2=O)cc1 (configuration not stated)	-20%	·	-5%	14%	?	-19%
CCN1CCN(Cc2ccc(NC(=O)c3ccc(C)c(NC(=O)N4CCNC4=O)c3)cc2C(F)(F)F)CC1	?	·	-6%	-21%	·	?
CCC(Sc1n[nH]c(=O)[nH]c1=O)C(=O)OCc1ccccc1 (configuration not stated)	·	10%	-18%	1.8µM*	12%	·
CC(C)CC(=O)N1C/C=C\C[C@@H](c2ccc(Cl)cc2)N(Cc2ccc(Cl)cc2)C(=O)[C@@H]1Cc1ccccc1	-22%	·	·	·	·	-20%
CC(=O)c1ccc(NC(=S)Nc2cccc(Cl)c2C)cc1	-2%	·	35µM*	9%	·	-15%
O=C(Cn1ncc(Cl)c(Cl)c1=O)NC1CCS(=O)(=O)C1 (configuration not stated)	·	·	6.3µM*	-14%	·	·
O=C(O)c1cccc(NC(=S)NC(=O)c2ccc3ccccc3c2)c1	-25%	?	25µM*	14µM*	0.79µM*	-19%
COC[C@@H](OC(C)=O)[C@H]1OCc2ccccc2[C@H]1C=Cc1ccccc1	·	1%[14.2 µM]	·	·	·	·
Cc1ccc(C2CC(C(F)(F)F)n3nc(C(=O)NCc4c(C)nn(C)c4C)c(Cl)c3N2)cc1 (configuration not stated)	?	12µM*!	6%	25µM*	?	?
Cc1ccc(N(Cc2cc3ccccc3[nH]c2=O)C(=O)c2ccco2)c(C)c1	·	-15%	-15%	-23%	?	-15%
CCCCNC(=O)C(CC)n1c(SCc2cccc(F)c2)nc2ccncc21 (configuration not stated)	3%	·	·	·	·	-13%
Cc1sc2nc(-c3cccs3)nc(N3CCCN(C)CC3)c2c1C	·	-1%	45µM*	·	·	·
Cc1cc(C(=O)C(=O)Nc2nncs2)c(C)n1-c1ccc(Cl)cc1	-18%	?	2%	24%	?	-14%
CCOC(=O)OC[C@H]1O[C@H](C#Cc2ccc(C)cc2C)C=C[C@@H]1OC(=O)OCC	·	4%[14.2 µM]	·	·	·	·
O=C(Cc1ccc(Cl)cc1)Nc1ccccc1N1CCN(C(=O)c2ccccc2)CC1	·	·	-25%	35µM*	·	·
CCOCCN1CCN(c2c(CC)c(C)nc3cc(-c4cc(OC)cc(OC)c4)nn23)CC1	-18%	?	7%	-26%	?	?
CCOc1ccccc1NC(=O)CN1C(=O)CC(c2ccc(C)c(C)c2)=Nc2ccccc21	-14%	·	2%	53%	17%[46.1 µM]	-12%
CCN1CCCC1CN(Cc1cc2ccc(C)c(C)c2[nH]c1=O)C(=O)Nc1ccccc1OC (configuration not stated)	·	18µM*	-1%	2%	-1%	-7%
COc1ccccc1CN1CC(C(=O)NCCc2ccc(C)o2)CCC1=O (configuration not stated)	·	·	25µM*	18%	·	·
CCCS(=O)(=O)N1CC(=O)N(c2ccccc2F)C(C)(C(=O)NC2CCCCCC2)C1 (configuration not stated)	-4%	·	3%	17%	3%[46.1 µM]	2%
CC(NCC(O)COCCC12CC3CC(CC(C3)C1)C2)c1ccccc1 (configuration not stated)	·	12µM*	·	32µM*	?	·
Cc1nnc(C)c2c(C)n(-c3ccc(Br)cc3)c(C)c12	·	-1%	11%	·	·	·
N#Cc1ccc(C(=O)OCCCc2cc3ccccc3c(=O)o2)cc1	i	·	50µM*	32%	·	-10%
COc1cc(CN2CCN(Cc3ccc(C)cc3)C(CCO)C2)cc(OC)c1O (configuration not stated)	-6%	?	6.3µM*	-17%	?	-7%
COc1ccc(CNC(=O)CCC2N=C3c4ccccc4N=C(SCc4ccc(F)cc4)N3C2=O)cc1 (configuration not stated)	-20%	·	2%	-15%	-5%[46.1 µM]	-1%
